PubChem BioAssay (NCATS)
“And” between values parts separate entries of the source, which are not always exact repeats. Equal values may be shown once. Inconclusive results are not listed. For some assays here: Results with a measured potency or affinity are listed apart. The source made the active and inactive calls.

What was measured:
[1] = qHTS profiling of the MIPE4 collection as inhibitors of Plasmodium falciparum (3D7) proliferation (AID 743344);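 further: scaled between DMSO vehicle wells and 0.29 µM artemisinin as full inhibition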; details: P. falciparum 3D7 in erythrocytes, SYBR Green DNA fluorescence, 72 h; at 28.5 µM unless noted
Outline: (§1)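 Erythrocytes infected with P. falciparum (0.3% parasitemia, 2.5% hematocrit) incubated with compounds 72 h at 37 C, 5% CO2. Lysis with saponin/Triton buffer containing SYBR Green I, overnight at room temperature in the dark; DNA fluorescence (485/535 nm) normalised to 0.29 uM artemisinin and DMSO.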

[2] = qHTS profiling of the MIPE4 collection as inhibitors of Plasmodium falciparum (DD2) proliferation (AID 743345); details: P. falciparum Dd2 in erythrocytes, SYBR Green DNA, 72 h; at 28.5 µM unless noted
Outline: as §1

[3] = qHTS profiling of the MIPE4 collection as inhibitors of Plasmodium falciparum (DD2) proliferation (Rep 2) (AID 743346); details: P. falciparum Dd2 in erythrocytes, SYBR Green DNA, 72 h; at 28.5 µM unless noted
Outline: as §1

[4] = qHTS profiling of the MIPE4 collection as inhibitors of Plasmodium falciparum (HB3) proliferation (AID 743347);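 further: plate controls were DMSO vehicle wells for no effect and artemisinin wells for full effect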; details: P. falciparum HB3 in erythrocytes, SYBR Green DNA, 72 h; at 28.5 µM unless noted
Outline: as §1

[5] = Ebola virus entry assay, green fluorescence channel
[6] = Ebola virus entry assay, blue channel fluorescence
[7] = qHTS for compounds that reverse cellular toxicity of Amyloid beta (A-beta) peptide in yeast: LOPAC Validation Assay (AID 720559; active means well fitted curve in the direction sought with a large enough effect; an effect the other way counts as inactive or inconclusive;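 further: plate controls were DMSO for no effect and equimolar ferric chloride plus clioquinol rescue for full effect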)
Outline: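 Activity is expressed relative to DMSO and an equimolar ferric chloride/clioquinol mix. Compounds were pinned into medium with A-beta-expressing yeast, grown 48 hr at 30 C, then read by absorbance at 600 nm.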

[8] = qHTS for Activators of Parkin Expression: LOPAC Validation Assay (FLuc Reporter) (AID 720573; active means well fitted curve in the direction sought with a large enough effect; an effect the other way counts as inactive or inconclusive;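 further: 0% = DMSO and 100% = positive control compounds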)
Outline: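 A neuronal cell line harbouring FLuc and NLuc reporters behind the Parkin promoter was exposed to compounds for 24 h. Firefly luciferase signal, measured after 10 min with detection reagent, was scaled to DMSO and positive-control wells.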

[9] = molecular target: T1, Hexokinase-4 (Homo sapiens) + Glucokinase regulatory protein (Homo sapiens) (UniProt P35557+Q14397); assay: qHTS assay for inhibitors of recombinant human GCK-GKRP interaction: Diaphorase-coupled assay (AID 743205; active means well fitted curve in the direction sought with a large enough effect; an effect the other way counts as inactive or inconclusive)
T1 sequence (P35557 whole entry, looked up): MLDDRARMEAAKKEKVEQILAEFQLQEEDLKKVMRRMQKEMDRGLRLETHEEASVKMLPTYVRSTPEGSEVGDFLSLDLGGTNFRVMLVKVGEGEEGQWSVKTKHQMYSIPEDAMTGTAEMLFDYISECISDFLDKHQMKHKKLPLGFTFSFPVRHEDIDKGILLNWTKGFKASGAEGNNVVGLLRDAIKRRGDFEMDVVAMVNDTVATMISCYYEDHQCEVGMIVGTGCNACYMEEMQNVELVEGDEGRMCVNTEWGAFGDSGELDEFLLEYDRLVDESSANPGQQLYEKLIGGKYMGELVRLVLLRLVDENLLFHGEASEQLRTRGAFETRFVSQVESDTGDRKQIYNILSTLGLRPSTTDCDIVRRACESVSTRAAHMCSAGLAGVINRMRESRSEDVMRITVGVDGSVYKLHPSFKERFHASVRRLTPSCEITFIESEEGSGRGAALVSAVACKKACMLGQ
T1 sequence (Q14397 whole entry, looked up): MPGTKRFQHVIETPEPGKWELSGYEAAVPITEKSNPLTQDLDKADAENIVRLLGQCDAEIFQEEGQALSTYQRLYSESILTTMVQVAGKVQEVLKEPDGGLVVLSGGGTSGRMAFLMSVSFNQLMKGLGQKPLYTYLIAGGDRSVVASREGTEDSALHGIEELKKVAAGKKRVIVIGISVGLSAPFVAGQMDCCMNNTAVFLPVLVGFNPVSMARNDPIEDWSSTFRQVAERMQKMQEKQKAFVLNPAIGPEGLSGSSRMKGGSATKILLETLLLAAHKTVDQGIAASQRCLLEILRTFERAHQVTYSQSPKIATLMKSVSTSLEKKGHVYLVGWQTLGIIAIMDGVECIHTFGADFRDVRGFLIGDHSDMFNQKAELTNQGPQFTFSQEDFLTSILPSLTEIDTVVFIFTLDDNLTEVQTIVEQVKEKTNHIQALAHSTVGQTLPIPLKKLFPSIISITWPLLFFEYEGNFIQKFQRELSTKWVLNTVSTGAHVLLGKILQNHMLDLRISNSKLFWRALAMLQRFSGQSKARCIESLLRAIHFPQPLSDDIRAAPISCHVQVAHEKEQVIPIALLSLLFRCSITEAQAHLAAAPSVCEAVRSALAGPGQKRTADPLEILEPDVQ
Outline: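 Inhibitors of the GCK–GKRP complex relieve GKRP suppression of GCK, detected through a G6PDH–diaphorase cascade reducing resazurin. Human GST-GCK and FLAG-GKRP are used at 10 nM with 5 mM glucose and 0.4 mM ATP.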

[10] = molecular target: T1, Hexokinase-4 (Homo sapiens) + Glucokinase regulatory protein (Homo sapiens); assay: qHTS assay for inhibitors of recombinant human GCK-GKRP interaction: ADP-Glo assay (AID 743206; active means well fitted curve in the direction sought with a large enough effect; an effect the other way counts as inactive or inconclusive;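 further: plate controls were DMSO plus enzyme for no effect and no enzyme for full effect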)
Outline: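 GST-GCK and FLAG-GKRP (15 nM each in the dispensed mix, with 2 uM S6P) react with 0.4 mM ATP and 5 mM glucose (final) in Hepes pH 7.6 for 60 min at room temperature. ADP is measured by ADP-Glo luminescence.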

[11] = molecular target: T1, Hexokinase-4 (Homo sapiens) + Glucokinase regulatory protein (Homo sapiens); assay: qHTS assay for inhibitors of recombinant human GCK-GKRP interaction: HTRF assay (AID 743207; active means well fitted curve in the direction sought with a large enough effect; an effect the other way counts as inactive or inconclusive;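 further: 0% = DMSO with GCK present and -100% = DMSO wells lacking GCK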)
Outline: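 Steps: dispense GCK–GKRP complex (5 nM each, GST- and FLAG-tagged) with 2 uM S6P; pin in compounds; add XL665/Eu-cryptate-labelled antibodies; incubate 60 min at room temperature; read time-resolved FRET at 665 and 615 nm.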

[12] = qHTS Assay for Identifying Gametocytocidal Compounds (AID 743244; active means well fitted curve in the direction sought with a large enough effect; an effect the other way counts as inactive or inconclusive;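 further: on the % scale 0 is the no-effect control and ±100 the full control effect; actives lower the fluorescent signal which means gametocytes are killed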); details: P. falciparum 3D7 stage III-V gametocytes, alamarBlue, 72 h; max response: stronger effect = lower value
Outline: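 In this qHTS viability screen, late-stage 3D7 gametocytes are incubated with compound for 72 h, then with alamarBlue for 24 h; reduced resorufin fluorescence marks killing.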
Wherever efficacy is given: 0% is about no effect.

## O=NN(CCCl)C(=O)NCCCl
[1]
  parasite growth, % of DMSO control: 95.8%
[2]
  parasite growth remaining, % of DMSO control (lower = more inhibition): 102%
[3]
  parasite growth, % of control (lower = inhibition): 150%
[4]
  growth, % of control: 83.1%
[5]
  efficacy: -15% (inactive)
[6]
  outcome: inactive

## CC(=O)[C@H]1CC[C@H]2[C@@H]3CC[C@H]4C[C@](C)(O)CC[C@]4(C)[C@H]3CC[C@]12C
[7]
  outcome: inactive
[8]
  outcome: inactive
[9]
  outcome: inactive
[10]
  outcome: inactive
[11]
  outcome: inactive
[12]
  max response: -7.05% (inactive) and 9.26% (inactive)
[5]
  efficacy: 28.4% (inactive)

## Cc1ccc(S(=O)(=O)N[C@@H](CCCCN)C(=O)CCl)cc1
[7]
  outcome: inactive
[8]
  outcome: inactive
[9]
  outcome: inactive
[10]
  outcome: inactive
[11]
  outcome: inactive
[5]
  efficacy: 32.6% (inactive)

## CC1Cc2ccccc2N1NC(=O)c1ccc(Cl)c(S(N)(=O)=O)c1 (centres undefined)
[1]
  parasite growth, % of DMSO control: 83.7%
[2]
  parasite growth remaining, % of DMSO control (lower = more inhibition): 34.3%
[3]
  parasite growth, % of control (lower = inhibition): 84.2%
[5]
  efficacy: 11.5% (inactive)
[6]
  outcome: inactive

## O=C(OC1C[C@H]2CC[C@@H](C1)[N+]21CCCC1)C(O)(c1ccccc1)c1ccccc1 (some centres undefined)
[1]
  parasite growth, % of DMSO control: 32.2%
[2]
  parasite growth remaining, % of DMSO control (lower = more inhibition): 48.3%
[3]
  parasite growth, % of control (lower = inhibition): 30.4%
[5]
  efficacy: 12.9% (inactive)
[6]
  outcome: inactive
